Bioassay records: PubChem, National Center for Advancing Translational Sciences (NCATS)
The entries come from a sample that favours hits as a whole.
DT40 TDP1 CPT – DT40-hTDP1 cell growth loss with CPT. Potency, µM (doses to about 46.2 µM), without a hit: top-dose activity change, negative = growth inhibition, most hits filed as inhibitors. chicken DT40 Tdp1-/-;hTDP1 cells + 20 nM CPT, ATP luminescence, 48 h. actives 12% (n = 420,000); further: potency means the concentration at half of the fitted maximal effect; nearly all actives have a fitted effect of over 55% in size
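Chicken DT40 Tdp1-/- cells stably complemented with human TDP1 were seeded at 400 cells/well in medium containing 20 nM camptothecin, exposed to pin-transferred compounds, and grown at 37 °C for at least 48 hr. Viability was read as ATP luminescence.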
HT1080 IDH1KD tx – toxicity to HT-1080 IDH1 knockdown cells (counter line); HT-1080 IDH1 knockdown viability, ATP luminescence, 48 h; Potency, µM (series often up to 46.1 µM), for the others: at the top dose activity, negative = toxicity, actives largely listed as cytotoxic; actives 2% (n = 360,000); AID 686971;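 further: potency means the concentration at half of the fitted maximal effect; 0% = DMSO wells and -100% = cell-free medium wells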
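HT-1080-IDH1KD cells (IDH1 knocked down), 750/well in RPMI with 5% FBS, treated with compound 48 h at 37 degrees C. Viability by CellTiter-Glo luminescence, normalised to DMSO and no-cell wells; concentration-response curves classed.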
IL1B secr inh – inflammasome signaling inhibition, IL-1 beta readout; THP-1 LPS/ATP IL-1B secretion, AlphaLISA, 16 h; stronger effect = lower value; activity change, % at 57.5 µM; actives 4.7% (n = 360,000); in the data active means activity change below about -50%; inconclusive means mostly about -30% to -49%
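Secreted IL-1B measured by AlphaLISA bead assay after 16 h compound exposure of THP-1 cells; compounds (final up to 57.5 uM) added 1 h before LPS (250 ng/mL) and ATP (1.25 mM) stimulation; lower signal means less secretion.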
DT40 TDP1 no CPT – qHTS for Inhibitors of human tyrosyl-DNA phosphodiesterase 1 (TDP1): qHTS in cells in absence of CPT | AID 686978, 2013 | actives 15% (n = 420,000) | DT40 Tdp1-/- hTDP1 cells, no CPT, ATP luminescence, 48 h | Potency, µM (doses to about 46.2 µM), inactives show at the highest dose activity change, negative = growth inhibition, usual class: inhibitors; further: potency means the concentration at half of the fitted maximal effect; nearly all actives have a fitted effect of over 55% in size
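Seeded 400 DT40-hTDP1 cells/well (vehicle DMSO, no 20 nM CPT); pinned compounds; ≥48 hr at 37 °C; CellTiter-Glo luminescence as viability measure.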
12-LOX inh – ALOX12 (human) lipoxygenase inhibition. purified 12hLO, xylenol orange hydroperoxide absorbance. actives 1.1% (n = 580,000). Potency, µM (doses to about 108 µM), without a hit: top-dose activity change, negative = inhibition, usual class: inhibitors. P18054; further: potency means the concentration at half of the fitted maximal effect
Target sequence (P18054 whole entry, looked up): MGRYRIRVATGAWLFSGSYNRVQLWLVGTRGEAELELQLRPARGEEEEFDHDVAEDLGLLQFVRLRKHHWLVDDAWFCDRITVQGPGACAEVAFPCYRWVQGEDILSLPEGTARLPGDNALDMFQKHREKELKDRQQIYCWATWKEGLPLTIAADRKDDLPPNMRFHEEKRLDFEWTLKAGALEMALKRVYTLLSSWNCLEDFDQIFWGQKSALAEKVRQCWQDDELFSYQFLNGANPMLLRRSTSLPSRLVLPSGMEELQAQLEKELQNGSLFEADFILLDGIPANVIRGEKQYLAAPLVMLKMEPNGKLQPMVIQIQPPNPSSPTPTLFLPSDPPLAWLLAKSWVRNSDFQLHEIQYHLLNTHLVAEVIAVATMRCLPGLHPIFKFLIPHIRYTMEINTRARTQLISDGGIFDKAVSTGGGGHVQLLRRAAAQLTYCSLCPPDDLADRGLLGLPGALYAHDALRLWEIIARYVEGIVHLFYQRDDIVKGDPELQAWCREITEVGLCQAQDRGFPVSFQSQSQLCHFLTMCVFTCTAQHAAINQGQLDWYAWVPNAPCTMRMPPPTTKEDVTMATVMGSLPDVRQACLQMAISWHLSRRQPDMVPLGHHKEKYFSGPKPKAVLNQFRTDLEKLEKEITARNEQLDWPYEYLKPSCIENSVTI
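Purified human 12hLO (150 nM final) in 25 mM Hepes, 0.01% Triton X-100, pH 7.0 was preincubated 15 min at room temperature with compound. Then 40 uM arachidonic acid was added, 30 min. Hydroperoxide was read by Fe-XO absorbance ratio 573/405 nm.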
HT1080-NT tox – kills 2HG-producing HT-1080-NT fibrosarcoma cells; HT-1080-NT fibrosarcoma viability, CellTiter-Glo ATP luminescence, 48 h; Potency, µM (titrated, usually from 46.1 µM), without a hit: at the top dose activity, negative = less viability, usual class: cytotoxic; actives 1.6% (n = 360,000); AID 686970;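 further: NT is the 2HG producing partner of a matched IDH1 knockdown line; potency means the concentration at half of the fitted maximal effect; 0% = DMSO-treated cells and -100% = media-only wells without cells; nearly all actives have a fitted effect of over 55% in size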
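A 48-hour cytotoxicity screen used HT-1080-NT cells plated 2 hours before compound delivery. ATP-based CellTiter-Glo luminescence measured viability, normalized to DMSO and no-cell controls.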
Starred values were filed as active, the others as inactive; i = inactive; ? = inconclusive; · = no result shown; [ ] = remark or other dose. Unless noted, the call rests on the fitted dose curve; in most records, active means well fitted curve in the direction sought with a large enough effect; inconclusive means small, poorly fitted or top-dose-only effect, or another doubt; inactive means no such curve, though single readings can be large; an effect the other way counts as inactive or inconclusive. Unless noted, on the % scale 0 is the no-effect control and ±100 the full control effect.

SMILES | DT40 TDP1 CPT | HT1080 IDH1KD tx | IL1B secr inh | DT40 TDP1 no CPT | 12-LOX inh | HT1080-NT tox
O=C(NCc1cc(C(F)(F)F)ccc1Cl)c1cccc2c1C(=O)c1ccc(N3CCOCC3)cc1S2(=O)=O | 18.4µM* | -0.4% | 9.1 | 20.6µM* | ? | 0.0%
CCc1ccc(C(=O)c2cnc3ccc(C)cc3c2S(=O)(=O)c2ccc(OC)cc2)cc1 | 23.1µM* | · | · | 18.4µM* | -29.9% | ·
COc1ccc(OC)c(NC(=O)C2(C)CCN2Cc2ccc(OC)c3ccccc23)c1 (stereo unspecified) | ? | ? | 28.4 | ? | -9.1% | -19.6%
CC1(C(=O)Nc2ccc3c(c2)OCCO3)CCN1Cc1csc2ccccc12 (stereo unspecified) | ? | ? | -14.8 | ? | -28.7% | -22.8%
COc1ccccc1C(=O)Nc1cc(-c2cccc(Br)c2)nn1-c1ccccc1 | 14.6µM* | · | · | 7.31µM* | -19.7% | ·
Cc1ccc(C(=O)CSc2nc3ccccc3c(=O)[nH]2)cc1 | 5.8µM* | 2.0% | 0.0 | 8.2µM* | ? | 2.4%
COc1cccc([S+](=O)([O-])N2CCC3(CC2)CC(=O)c2ccc(Cl)cc2O3)c1 | · | · | · | · | -20.6% | ·
CN(CC(=O)Nc1cccc(F)c1)C(=O)c1ccc(N2CCCCC2)c([N+](=O)[O-])c1 | 16.4µM* | -3.7% | -26.7 | 14.6µM* | -21.1% | ?
CN(c1ccccc1)S(=O)(=O)c1ccc(Cl)c(C(=O)Nc2ccccc2N2CCOCC2)c1 | 8.2µM* | -17.9% | 18.2 | 7.31µM* | -1.7% | -0.1%
CSc1ccc(CN2CCN(C(=O)c3ccc([N+](=O)[O-])cc3)CC2)cc1 | ? | ? | -25.0 | 20.6µM* | ? | -15.2%
Cc1nc2ccccc2n1CC(O)COc1ccc(C(=O)O)cc1 (stereo unspecified) | -18.2% | · | · | 8.9% | -22.2% | ·
CCOc1ccc(C(C(=O)NCC2CCCO2)N(Cc2ccccc2)C(=O)c2snc(C(N)=O)c2N)cc1 (stereo unspecified) | ? | -3.2% | 5.6 | ? | 7.5% | 7.0%
Cc1ccc(C)c(S(=O)(=O)N2CCN(C(=O)CCNC(=O)c3ccc(Br)cc3)CC2)c1 | 23.1µM* | 0.8% | -16.9 | 20.6µM* | -26.7% | 2.9%
Cc1ccc(CSc2ncnc3onc(C)c23)cc1 | 14.3% | -1.4% | 10.9 | -15.6% | 0.0% | 16.0%
Cc1ccc2c(c1)-c1[nH]c(=S)ncc1CS2 | ? | 10.9% | -1.1 | 18.4µM* | 31.6µM* | 12.9%
Cc1ccc(C(C)C)c(OC(=O)c2ccc(C#N)cc2)c1 | · | · | · | · | 9.9% | ·
COc1ccccc1CNc1ncc(-c2ccccc2)n1C | 25.9µM* | -5.4% | 0.0 | ? | ? | -19.3%
CC(C)(C)c1ccc(C(=O)C=[N+]=[N-])cc1 | 25.9µM* | 19.2% | 7.8 | 14.6µM* | 0.0% | 17.1%
CC(C)COCCCNC(=O)c1cc(-c2ccncc2)nc2ccccc12 | · | · | · | · | 41.5% | ·
CC(=O)Nc1ccc(-c2ccnc3c2CC(C(=O)Nc2ccc(C(C)C)cc2)O3)cc1 (stereo unspecified) | ? | -26.1% | -23.3 | ? | -50.3% | ?
Cc1nc2ccc(S(=O)(=O)N(CC(=O)N3CCN(C)CC3)Cc3ccccc3)cc2s1 | · | · | · | · | -6.1% | ·
COCC(=O)N[C@@H]1CN(Cc2ccco2)CC[C@@H]1c1n[nH]c(C)n1 | · | · | · | · | 44.5% | ·
O=C(O)c1ccc(CN2CC[C@@H](c3ccc4ccccc4c3)[C@H](O)C2)cc1 | · | · | · | · | 11.6% | ·
Cc1ccc(Cn2c(Sc3ccc(C)cc3)nc3c2c(=O)[nH]c(=O)n3C)cc1 | · | · | · | · | -4.7% | ·
COc1ccc2c(C)c(CC(=O)N3CCOCC3)c(=O)oc2c1 | · | · | · | · | 8.6% | ·
SMILES | DT40 TDP1 CPT | HT1080 IDH1KD tx | IL1B secr inh | DT40 TDP1 no CPT | 12-LOX inh | HT1080-NT tox
Cc1cccc(OCC(=O)Nc2cccc(C(=O)OCc3cc(=O)n4nc(C(C)C)sc4n3)c2)c1 | ? | · | · | 11.6µM* | -27.4% | ·
CNC(=O)c1ccc(/C=C/C(=O)N(Cc2ccsc2)C2CC2)cc1 | · | · | · | · | 2.5% | ·
Cc1cc(C(=O)Nc2cnn(Cc3ccc(Cl)cc3Cl)c2)no1 | -21.2% | -28.9% | 1.3 | -23.9% | -6.0% | -13.4%
COc1ccc(/C=C2\SC(=O)N(CC(=O)NCCC(C)C)C2=O)cc1OC | 20.9% | 12.8% | 1.3 | ? | 4.6% | 10.0%
CCCCn1cc(S(=O)(=O)c2ccc(C)cc2)c(=O)c2cc(F)c(N3CCCCC3)cc21 | 18.4µM* | · | · | 13µM* | 1.4% | ·
O=C(NNc1nc(-c2ccc(F)cc2)cs1)c1ccccc1 | 2.59µM* | ? | -5.8 | 4.11µM* | -15.2% | ?
CCc1ccc(NC(=O)C(=O)NCCN2CCN(Cc3ccc([N+](=O)[O-])cc3)CC2)cc1 | 10.3µM* | 0.8% | 18.2 | 9.2µM* | -21.5% | -2.4%
O=S(=O)(c1ccccc1)n1nc(-c2ccc(Cl)cc2)nc1NCc1ccccc1 | ? | · | · | 16.4µM* | 1.4% | ·
Cc1ccccc1N1CCN(c2nc(-c3cccnc3)nc3ccccc23)CC1 | · | · | · | · | 24.9% | ·
COc1ccc([C@H]2CC(=O)C[C@@H](CCn3cc(-c4ccccc4)nn3)O2)cc1 | ? | 14.4% | 79.7 | ? | 10µM* | 9.0%
COc1ccc(C2=NS(=O)(=O)N(C)C(C(=O)NCc3ccccc3)=C2)cc1OC | ? | 13.5% | -11.5 | ? | -7.9% | 0.6%
Cc1ccc(-c2nc(N3CCN(C)CC3)c3ccccc3n2)cc1 | ? | -4.6% | ? | ? | -33.7% | -29.0%
O=C(NCCc1nc2ccccc2n1CCC1CCCCC1)c1ccco1 | · | · | · | · | 5.1% | ·
Cc1cc(/C=C(\C#N)C(=O)N2CCOCC2)c(C)n1C1CCCC1 | ? | -1.7% | 0.0 | 11.6µM* | 0.0% | 9.0%
CCOc1ccc(N(CC(=O)N2CCN(c3ccccc3OC)CC2)S(=O)(=O)c2ccc(C)cc2)cc1 | ? | 3.8% | i | 20.6µM* | -15.0% | 0.2%
Cc1ccc(-c2cnc(CCC(=O)N(C)C(C)c3ccc(S(C)(=O)=O)cc3)o2)cc1C (stereo unspecified) | · | · | · | · | 23.8% | ·
O=C(NCc1ccccc1F)c1cccc(S(=O)(=O)N2CCCCCC2)c1 | -22.4% | 3.4% | -2.3 | -11.9% | 387.2% | 2.4%[9.24 µM]
CCN(CC)CCCn1c2c(c(SCC(=O)Nc3cc(OC)cc(OC)c3)nc1=O)CCC2 | ? | -16.0% | ? | 18.4µM* | -19.7% | -17.0%
O=S(=O)(c1cccc(Cl)c1)n1c(/C=C/c2ccccc2Cl)nc2ccccc21 | 18.4µM* | · | · | 13µM* | ? | ·
COCCn1nnnc1CN(CCc1ccccc1)Cc1cc2ccc(C)cc2[nH]c1=O | ? | -0.3% | 0.0 | 25.9µM* | 6.9% | -2.1%
COc1cc(Nc2c(C#N)cnc3c(OC)cccc23)cc(OC)c1OC | · | · | · | · | 3.16µM* | ·
Cc1cccc(NC(=O)NNC(=O)COc2ccc([N+](=O)[O-])cc2)c1C | 1.5% | -8.3% | 7.6 | -10.8% | i | -6.7%
